Assay results as given in paper PMC4336329 (PLoS ONE, 2015).
The campaign covered roughly 310,000 compounds. About 14,000 (4.5%) showed an effect of 50% or more. Effects have a minus sign here. The entries come from a sample that favours strong results as a whole.

What follows are molecules tested against human ether-à-go-go-related gene (hERG) potassium channel (human, UniProt Q12809) (assay: primary screen, population patch clamp on CHO cells stably expressing hERG; higher = less effect of the substance).
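Also: peak tail current of the secondary pulse compared with the same well before compound.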

Sequence of human ether-à-go-go-related gene (hERG) potassium channel (Q12809 whole entry, looked up): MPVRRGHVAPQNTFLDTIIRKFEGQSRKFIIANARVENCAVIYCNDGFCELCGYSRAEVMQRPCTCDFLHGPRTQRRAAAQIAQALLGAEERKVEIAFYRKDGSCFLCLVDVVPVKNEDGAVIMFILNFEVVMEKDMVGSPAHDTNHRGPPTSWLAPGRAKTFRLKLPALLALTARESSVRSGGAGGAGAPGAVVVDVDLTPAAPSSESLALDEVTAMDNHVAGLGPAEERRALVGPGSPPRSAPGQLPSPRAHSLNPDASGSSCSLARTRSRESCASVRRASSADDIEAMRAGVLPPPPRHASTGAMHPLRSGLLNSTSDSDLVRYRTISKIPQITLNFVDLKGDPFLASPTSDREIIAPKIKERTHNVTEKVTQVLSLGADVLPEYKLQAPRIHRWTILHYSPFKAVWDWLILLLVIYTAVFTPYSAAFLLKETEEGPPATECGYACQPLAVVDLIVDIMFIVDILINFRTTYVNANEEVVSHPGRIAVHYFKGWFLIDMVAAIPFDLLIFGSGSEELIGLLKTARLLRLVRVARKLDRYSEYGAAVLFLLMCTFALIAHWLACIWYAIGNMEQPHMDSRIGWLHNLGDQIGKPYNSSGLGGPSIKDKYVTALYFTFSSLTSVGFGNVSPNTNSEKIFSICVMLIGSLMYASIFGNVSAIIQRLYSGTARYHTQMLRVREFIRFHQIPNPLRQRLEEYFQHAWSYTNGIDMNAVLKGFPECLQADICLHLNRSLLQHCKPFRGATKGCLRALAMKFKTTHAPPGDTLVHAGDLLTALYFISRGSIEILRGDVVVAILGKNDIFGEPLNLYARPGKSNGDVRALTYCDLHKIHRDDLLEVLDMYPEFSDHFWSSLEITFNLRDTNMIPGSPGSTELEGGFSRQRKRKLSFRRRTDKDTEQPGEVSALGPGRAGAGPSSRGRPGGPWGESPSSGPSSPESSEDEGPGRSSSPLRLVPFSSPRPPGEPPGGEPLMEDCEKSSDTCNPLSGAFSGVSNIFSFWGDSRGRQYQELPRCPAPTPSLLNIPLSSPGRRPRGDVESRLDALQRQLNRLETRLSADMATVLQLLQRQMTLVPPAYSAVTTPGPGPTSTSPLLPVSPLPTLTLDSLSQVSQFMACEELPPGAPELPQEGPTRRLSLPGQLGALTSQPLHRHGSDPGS

SMILES | hERG current change (%, negative = inhibition) at 10uM
Cc1cc(-c2ccccc2)nc2cc(C(=O)NCc3ccco3)nn12 | -55.9%
OCCC1CN(Cc2cc(F)ccc2-n2cccn2)CCN1C1CCCC1 (stereo not drawn) | -29%
CC(C)CC(=O)N1CCN(c2ccc([N+](=O)[O-])cc2Cl)CC1 | -59.9%
O=C(c1ccccc1)N(Cc1ccc(F)cc1)Cc1nc2ccccc2c(=O)[nH]1 | -35%
Cc1cc(C)c2nc(-c3ccccn3)cc(C(=O)n3cccn3)c2c1 | 22.9%
CCCCN(C)C(=O)c1nc2ccccn2c1CN1CCN(c2ccccn2)CC1 | -7.16%
Cc1c(Cl)cccc1N1CC(C)(C)C1=O | -2.95%
O=C(NCCN1CCc2ccccc2C1)C1CCN(S(=O)(=O)N2CCCCC2)CC1 | -53.8%
CC(C)NC(=O)C1CCN(C2CCN(C(=O)c3scc4c3CCCC4)CC2)CC1 | -1.4%
CSCCC(NC(=O)COc1ccccc1)C(=O)OCc1ccc([N+](=O)[O-])cc1 (stereo not drawn) | -70.8%
COc1ccc(C(=O)CC(=O)C(=O)Nc2cccc(C(C)=O)c2)cc1 | 29.9%
CCCS(=O)(=O)N1CCCC(C(=O)NCCN2CCOCC2)C1 (stereo not drawn) | 13.7%
Cc1cc2cc(CN(CCN(C)C)C(=S)NCc3ccco3)c(=O)[nH]c2cc1C | -43.8%
Cc1cc([N+](=O)[O-])nn1CC(=O)N1CCN(Cc2ccccc2)CC1 | -8.96%
COc1cc(NC(=S)NC(=O)c2ccccc2C)ccc1NC(=O)c1cccs1 | -1.24%
COc1ccccc1COCC(O)CN(Cc1ccco1)Cc1ccccc1O (stereo not drawn) | -27%
Oc1ccc(N2CCN(c3ncnc4sc5c(c34)CCC5)CC2)cc1 | -7.35%
Cc1nn(-c2ccccc2)c(C)c1C(=O)OCC(=O)N1CC(=O)Nc2ccccc21 | 1.89%
CCOc1ccc(C(=O)Nc2c3c(nn2-c2ccc(F)cc2)CS(=O)C3)cc1 (stereo not drawn) | -1.14%
Brc1ccc(OCCCCN2CCCCC2)cc1 | -53.6%

SMILES | hERG current change (%, negative = inhibition) at 10uM
CC(=O)c1ccc(N2CCN(CC(=O)N(CC(C)C)c3c(N)n(CC(C)C)c(=O)[nH]c3=O)CC2)cc1 | 10.7%
CCC(c1nnnn1C1CCCCC1)N1CCN(C2CCCC2)CC1.Cl (stereo not drawn) | -3.77%
CSc1nnc([C@@H](N)Cc2c[nH]c3ccccc23)o1.Cl | 30.1%
CCN1C(=O)C(O)(CC(=O)/C=C/C=C/c2ccccc2)c2ccccc21 (stereo not drawn) | -0.629%
COCCCn1c(N)c(C(=O)OC(C)COC)c2nc3ccccc3nc21 (stereo not drawn) | 0.737%
COc1cc(C(=O)OCCn2c(=O)c3c(ncn3CCN(C)C)n(C)c2=O)cc(OC)c1OC.Cl | -2.6%
O=C(Nc1cccc(S(=O)(=O)N2CCOCC2)c1)C1CCCN(C(=O)c2ccc(Cl)cc2)C1 (stereo not drawn) | -32.4%
COC(=O)C1=C(C(=O)OC)[C@@H]2N(Cc3ccccc3)c3ccccc3[C@@]23C[C@@H](CO)N(C(=O)NC2CCCC2)C3=N1 | -9.18%
CN1CCN(CC(=O)Nc2c(C(=O)C3CC3)oc3ccccc23)CC1 | -52.4%
O=C(C1=C[C@H](c2csc3ccccc23)C[C@H](OCc2ccc(CO)cc2)O1)N1CCOCC1 | -59.2%
CCOC(=O)c1c2n(c3c(NCc4ccccc4)ncnc13)CCCC2 | -76.3%
CCOc1ccc(NC(=O)C(=O)NCCN2CCN(S(=O)(=O)c3ccccc3)CC2)cc1 | -8.75%
O=C(c1sc2ccccc2c1Cl)N1CCN(c2ccccn2)CC1 | -68.7%
Nc1cc(N)nc(SCC(=O)N2CCN(C(=O)c3ccco3)CC2)n1 | 0.783%
NC(=O)c1ccsc1NC(=O)COC(=O)C1CCCN1C(=O)c1cccs1 (stereo not drawn) | -63%
CN(C)S(=O)(=O)N1CCC(CO)(Cc2cccc(C(F)(F)F)c2)CC1 | -4.25%
Cc1ccc(C(=O)OC2CCOC2=O)cc1NC(=O)c1ccco1 (stereo not drawn) | 0.0901%
Cc1ccc(N)c(C(=O)CCCCC(=O)O)c1 | 7.01%
O=C(CN1Cc2ccccc2C1=O)Nc1ccc2c(c1)OCCO2 | 3.26%
OCCC1CN(Cc2ccc(-c3ccco3)cc2)CCN1Cc1ccsc1 (stereo not drawn) | -53.8%

SMILES | hERG current change (%, negative = inhibition) at 10uM
CCC1CCC/C1=N\NC(=O)c1ccccc1Cl (stereo not drawn) | 19.2%
CCn1c(CC(=O)Nc2ccccc2F)nnc1SCC(=O)N1CCN(c2ccccc2)CC1 | 1.15%
COc1cc(C(=O)OCC(=O)NC(=O)C2CCCCC2)ccc1OC(F)F | 15.8%
Cc1ccc(Cn2c(SCc3cccnc3)nc3c2c(=O)n(C)c(=O)n3C)cc1 | -0.713%
O=C(N/N=C/c1cc([N+](=O)[O-])ccc1O)C(O)(c1ccccc1)c1ccccc1 | 4.13%
O=C1C=C(c2ccc3[nH]ccc3c2)CCC1 | 16.3%
CCOC(=O)CNS(=O)(=O)c1cc(-c2nn(C)c(=O)c3ccccc23)ccc1C | -52.8%
Cc1ccc(Cl)cc1NC(=O)CN1CCN(S(=O)(=O)N2CCC(C)CC2)CC1 | -41.3%
O=C(CN1CCN(c2ccccc2)CC1)NC(=O)NCc1ccco1 | 9.72%
CCOc1ccc(OCCC(=O)OC(C)C(=O)Nc2ccc(C(C)=O)cc2)cc1 (stereo not drawn) | 8.72%
CCOC(=O)c1sc(N(Cc2ccccc2)C(=O)COC(=O)c2cnccn2)nc1C | 0.26%
Cc1ccc(CN2CCN(Cc3cccc(C)n3)CC2CCO)cc1 (stereo not drawn) | -40.2%
CC(=O)N1N=C(c2ccc(NS(=O)(=O)c3ccccc3)cc2)CC1c1ccco1 (stereo not drawn) | -12.2%
CCOc1cc2[nH]c(=S)n(CCC(=O)NCc3ccco3)c(=O)c2cc1OCC | 23.6%
COc1ccc(Nc2nc(N3CCN(S(C)(=O)=O)CC3)nc3ccccc23)c(OC)c1 | -22.7%
COc1ccc(CNCCc2c[nH]c3ccccc23)c(OC)c1C.O=C(O)C(=O)O | -60.3%
O=C(c1cccs1)N1CCC(C(=O)N2CCN(Cc3ccc4c(c3)OCO4)CC2)CC1 | -59.9%
COCCCNC(=O)Cn1cc(C(C)=O)c2ccccc21 | 17.7%
Cc1cccc(CN2CCN(Cc3nc4c(s3)CCCC4)CC2CCO)n1 (stereo not drawn) | -28.6%
C/C(=N\NC(=O)c1ccc(CN2CCOCC2)cc1)c1ccc([N+](=O)[O-])cc1 | -7.18%
